# Records with an inconclusive call do not appear. Activity calls are given as the source filed them. Calls come from the whole dose curve; as a rule, active = well fitted curve in the direction sought with a large enough effect; inconclusive = small, poorly fitted or top-dose-only effect, or another doubt; inactive = no such curve, though single readings can be large or run the other way.
# Molecular target: Thioredoxin reductase 1, cytoplasmic (Rattus norvegicus) (UniProt O89049)
# Assay: qHTS Assay for Substrates of Mammalian Selenoprotein Thioredoxin Reductase 1 (TrxR1) (AID 488772);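 note: a drop in NADPH fluorescence below the no-compound background marks a TrxR1 substrate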
# Conditions: purified TrxR1, NADPH consumption substrate assay; series mostly up to 57.1 µM
# From the text: The selenoprotein thioredoxin reductase (TrxR; EC 1.8.1.9) is a FAD containing homodimeric pyridine nucleotide-disulfide oxidoreductase with many cellular roles. Together with NADPH and its prime substrate thioredoxin (Trx), the enzyme forms the core of the Trx system. The mammalian Trx system exerts a wide spectrum of functions including redox regulation, antioxidant defense, regulation of transcription factors as well as support of cell growth and replication. Many of these functions involve the reduction of Trx, which may subsequently reduce a number of different substrates including ribonucleotide reductase, peroxiredoxins or NFkB. Mammalian TrxR itself also has a broad substrate specificity, reducing both protein and non-protein substrates, including low molecular weight compounds such as dehydroascorbate, lipoic acid, ubiquinone, and juglone. In addition, several drugs in clinical use for anticancer treatment are indeed known to target TrxR1.
# This BioAssay is a validation of an NADPH fluorescence-based, dual-purpose qHTS rTrxR1 assay designed to find potential inhibitors and substrates of rTrxR1. For this particular BioAssay, actives are potential substrates. See related BioAssay for inhibitors data deposition.
# Assay protocol: 2 uL of reagents (buffer in column 4 as negative control and 90 nM rTrxR1 in columns 1-3 and 5-48) were dispensed into Greiner black solid-bottom 1,536-well assay plates, followed by 1 uL of NADPH (400 uM final concentration) to each well. The plates were centrifuged at 1000 rpm for 15 seconds and subsequently incubated for 5 min at room temperature (~22 deg C) to allow for rTrxR1 reduction. Compounds (23 nL) were then transferred via Kalypsys pin tool equipped with 1536-pin array (10 nL slotted pins, V&P Scientific, San Diego, CA). In addition, a duplicate 2-fold serial dilution of the control compounds auranofin, a known gold-based TrxR1 inhibitor, and juglone (5-hydroxy-1,4-naphthoquinone), a natural TrxR1 substrate, were pin-transferred to columns 2 and 3, respectively. After incubation for 15 min at room temperature (~22 deg C), 1 uL of selenite (400 uM final concentration) were dispensed to each well. The plate was immediately transferred to a ViewLux high-throughput CCD imager (PerkinElmer), wherein kinetic measurements of NADPH fluorescence (Ex 340 nm, Em 450 nm) were acquired (8 minute kinetic read, see Table 1). Read 1 was utilized to assess the capacity of a compound to serve as an rTrxR1 substrate, i.e. a decrease in NADPH fluorescence compared to the no-compound background is an indication of a substrate behavior for that particular compound. For inhibitory activity of a compound, delta values, computed as the difference in fluorescence intensity between the first and last reads of an 8-minute time kinetic window, were used. All reagents were diluted in an assay buffer consisting of 50 mM Tris-HCl, pH 7.5, 2 mM EDTA, and 0.01% Tween-20.
# Throughout the screen, reagent bottle and all liquid lines were made light-tight to minimize reagent degradation. All screening operations were performed on a fully integrated robotic system (Kalypsys, San Diego, CA) containing one RX-130 and two RX-90 anthropomorphic robotic arms (Staubli, Duncan, SC). Library plates were screened starting from the lowest and proceeding to the highest concentration, and a 'double-pinning' step of the highest concentration was required to access higher concentrations of compounds. Vehicle-only plates, with DMSO being pin-transferred to the columns 5-48, were inserted uniformly at the beginning and the end of each library in order to monitor and record any shifts in the background, which can be affected by reagent dispensers or loss in enzyme activity over time. Screening data were corrected, normalized, and concentration-effect relationships were derived by using publicly-available curve fitting algorithms developed in-house (http://ncgc.nih.gov/pub/openhts).
# Chain of Thioredoxin reductase 1, cytoplasmic (Rattus norvegicus) (O89049 whole entry, looked up): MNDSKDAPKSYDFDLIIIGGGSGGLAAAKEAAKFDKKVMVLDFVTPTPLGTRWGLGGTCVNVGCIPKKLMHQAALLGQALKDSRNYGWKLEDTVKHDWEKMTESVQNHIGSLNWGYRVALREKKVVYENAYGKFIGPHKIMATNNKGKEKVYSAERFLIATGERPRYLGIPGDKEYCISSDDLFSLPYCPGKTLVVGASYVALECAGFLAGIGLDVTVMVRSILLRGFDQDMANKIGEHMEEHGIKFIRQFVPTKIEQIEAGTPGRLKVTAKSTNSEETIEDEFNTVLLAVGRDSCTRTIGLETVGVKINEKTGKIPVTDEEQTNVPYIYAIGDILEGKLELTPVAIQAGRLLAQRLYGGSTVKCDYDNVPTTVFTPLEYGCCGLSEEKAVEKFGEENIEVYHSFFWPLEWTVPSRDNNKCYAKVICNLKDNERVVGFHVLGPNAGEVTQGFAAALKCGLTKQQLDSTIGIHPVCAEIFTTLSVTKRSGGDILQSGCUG
row,Structure (SMILES),outcome
1,Cc1cccc(C)c1NC(=O)C(C)N (stereo not given),inactive
2,C#CCN(C)CCCOc1ccc(Cl)cc1Cl,inactive
3,Cc1nnc(SCC2=C(C(=O)O)N3C(=O)[C@@H](NC(=O)Cn4cnnn4)[C@H]3SC2)s1,inactive
4,CC(N=C(NC#N)Nc1ccncc1)C(C)(C)C (stereo not given),inactive
5,NCCCNCCSP(=O)(O)O,inactive
6,CC1=NS(=O)(=O)c2cc(Cl)ccc2N1,inactive
7,c1cc(CN2CCCCC2)cc(OCCCNc2nc3ccccc3s2)c1,inactive
8,C[N+](C)(C)CCOC(N)=O,inactive
9,CC(=O)Oc1cc(C(C)C)c(OCCN(C)C)cc1C,inactive
10,CCn1nc(C(=O)O)c(=O)c2cc3c(cc21)OCO3,inactive
11,O=C(CCCN1CCC(O)(c2cccc(C(F)(F)F)c2)CC1)c1ccc(F)cc1,inactive
12,CN(C(=O)CCCOc1ccc2[nH]c(=O)ccc2c1)C1CCCCC1,inactive
13,CC(C)NNC(=O)c1ccncc1,inactive
14,CC(=O)OCC1=C(C(=O)O)N2C(=O)[C@@H](NC(=O)Cc3cccs3)[C@H]2SC1,inactive
15,O=c1[nH]c(=O)n([C@H]2C[C@H](O)[C@@H](CO)O2)cc1Br,inactive
16,CC(=O)Nc1nnc(S(N)(=O)=O)s1,inactive
17,CN(C)C/C=C(/c1ccc(Br)cc1)c1cccnc1,inactive
18,COC(=O)[C@H]1[C@H]2C[C@@H]3c4[nH]c5cc(OC)ccc5c4CCN3C[C@H]2C[C@@H](OC(=O)c2cc(OC)c(OC)c(OC)c2)[C@@H]1OC,inactive
19,COc1cc2c(cc1OC)-c1cc(=Nc3c(C)cc(C)cc3C)n(C)c(=O)n1CC2,inactive
20,CNC1(C)C2CCC(C2)C1(C)C (stereo not given),inactive

row,Structure (SMILES),outcome
1,C[n+]1cc2c3c(ccc2c2ccc4cc5c(cc4c21)OCO5)OCO3,inactive
2,CCN1CCc2nc(N)oc2CC1,inactive
3,CN(C)CCCN1c2ccccc2Sc2ccc(C(F)(F)F)cc21,inactive
4,Fc1ccc(C(c2ccc(F)cc2)N2CCN(C/C=C/c3ccccc3)CC2)cc1,inactive
5,COC(=O)C1=C(C)NC(C)=C(C(=O)OC(C)(C)CN(C)CCC(c2ccccc2)c2ccccc2)C1c1cccc([N+](=O)[O-])c1 (stereo not given),inactive
6,CCn1ccnc1CC1COc2ccccc2O1 (stereo not given),inactive
7,COC(=O)C1=C(C)NC(C)=C(C(=O)OCCN(C)Cc2ccccc2)C1c1cccc([N+](=O)[O-])c1 (stereo not given),inactive
8,CC(=O)OC(C)C[N+](C)(C)C (stereo not given),inactive
9,COCCCC/C(=N\OCCN)c1ccc(C(F)(F)F)cc1,inactive
10,CC(C)COCC(CN(Cc1ccccc1)c1ccccc1)N1CCCC1 (stereo not given),inactive
11,O=C(O)CCCCCCCC(=O)O,inactive
12,COc1ccc(CN(CCN(C)C)c2ccccn2)cc1,inactive
13,CCN1CCC[C@H]1CNC(=O)c1c(O)c(Cl)cc(Cl)c1OC,inactive
14,CN(C)C(=O)Oc1ccc[n+](C)c1,inactive
15,CN(C)CC/C=C1\c2ccccc2COc2ccccc21,inactive
16,C[C@]12CCC(=O)C=C1CC[C@@H]1[C@@H]2CC[C@@]2(C)[C@H]1CC[C@]2(O)C(=O)CO,inactive
17,Nc1ncn([C@@H]2O[C@H](CO)[C@@H](O)[C@H]2O)c(=O)n1,inactive
18,Nc1nc(N)c2nc(-c3ccccc3)c(N)nc2n1,inactive
19,CCCN(CCC)CCc1cccc2c1CC(=O)N2,inactive
20,CN1CCN(C2=Nc3ccccc3Oc3ccc(Cl)cc32)CC1,inactive
